# Assay outcomes: PubChem BioAssay, National Center for Advancing Translational Sciences (NCATS)
# FMDV inh: blocks foot and mouth disease virus | FMDV antiviral cell-based qHTS | 410,000 tested, 1.2% active | Potency, µM (doses to about 57.9 µM), inactives show at the top dose activity change, negative = inhibition, hits mostly inhibitors | AID 1159524; calls by dose curve; tested in HEK293T cells; further: read-out not given here; nearly all actives have a fitted effect of over 45% in size
# Sm TGR inh: S. mansoni TGR enzyme inhibition. Potency, µM (top dose mostly 114 µM), for inactives: at the top dose activity change, negative = inhibition, most hits filed as inhibitors. Q962Y6. purified TGR, DTNB reduction, TNB absorbance 405 nm. 360,000 tested, 3% active; further: nearly all actives have a fitted effect of over 60% in size
#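 TGR 20 nM + NADPH 100 uM (dispensed conc.), cpd preinc 15 min RT; start with NADPH (500 uM addition) then DTNB (15 mM addition). Kinetic TNB absorbance, 405 nm filter. Four-parameter Hill fit across titration.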
# Tb PYK inh: blocks Trypanosoma brucei pyruvate kinase; 410,000 tested, 0.12% active; AID 624173; TbPYK enzyme, Kinase-Glo Plus ATP luminescence, 45 min; Potency, µM (titrated, usually from 76.8 µM), for the others: top-dose activity, negative = inhibition, most hits filed as inhibitors; further: nearly all actives have a fitted effect of over 50% in size
#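 TbPYK + substrate in 50 mM TEA pH 7.2, 100 mM KCl, 10 mM MgCl2, 0.05% BSA, 0.01% Tween-20; cpd pinned; ADP 130 uM final; 45 min RT; Kinase-Glo Plus 10 min; luminescence endpoint.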
# RE007 growth inh: less growth of the S. pombe RE007 Vpr strain | Potency, µM (series often up to 92.2 µM), without a hit: at the highest dose activity change, negative = less growth, usual class: inhibitors | AID 651644 | S. pombe RE007 Vpr strain, BacTiter-Glo ATP luminescence, 24 h | 360,000 tested, 0.21% active; active means well fitted falling curve with a large enough effect; inconclusive means small, poorly fitted or top-dose-only effect; inactive means no such curve, though single readings can be large or run the other way; further: nearly all actives have a fitted effect of over 50% in size
#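 Fission yeast RE007 carrying one integrated HIV-1 vpr copy, seeded at OD 0.01 in PMG+AL medium with 23 nL pinned compound. Grown 24 h at 30 degrees; viability read by BacTiter-Glo luminescence after 5 min.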
# An asterisk follows results filed as active; ? = inconclusive; / = not tested or not shown. Rows were chosen to be rich in hits. Some 3.7% of all compounds tested hit in one or more screens of this group. Unless noted, the call rests on the fitted dose curve; in most records, active means well fitted curve in the direction sought with a large enough effect; inconclusive means small, poorly fitted or top-dose-only effect, or another doubt; inactive means no such curve, though single readings can be large; an effect the other way counts as inactive or inconclusive. On the % scale 0 is the no-effect control and ±100 the full control effect; potency means the concentration at half of the fitted maximal effect.
SMILES,FMDV inh,Sm TGR inh,Tb PYK inh,RE007 growth inh
COc1cc(OC)c(CN2CCc3c([nH]c4ccccc34)C2)cc1Br,-15%,35µM*,-8%,-17%
Cc1cc2ncn(-c3ncccc3[N+](=O)[O-])c2cc1C,-4%,45µM*,0%,-10%
CC1(O)c2ccccc2C(=O)N1Cc1ccccc1 (configuration not stated),1%,1%,1%,-14%
COc1cc(OC)cc(-c2nc3ccccc3c(=O)n2OC(=O)c2ccccc2C)c1,-26%,7%,1%,2%
COc1ccc(Cl)cc1NC(=S)NCc1cccnc1,54%,13µM*,-6%,-9%
O=C(CCl)Nc1ccc(S(=O)(=O)Nc2nccs2)cc1,-12%,20µM*,8%,-3%
Cc1ccc(S(=O)(=O)NCC(=O)OCC(=O)NCCc2ccccc2)cc1,-8%,-1%,0%,1%
CCN(CC)C(=O)C1CCCN(c2ncnc3c2cnn3-c2ccc(Cl)cc2)C1 (configuration not stated),20µM*,6%,1%,5%
Cc1ccc(C)n1-c1ccc(C(=O)Nc2ccccc2F)cc1,30%,50µM*,-5%,13%
CC(=O)Oc1ccc(N2C(=O)C3C4C=CC(CO)(O4)C3C2=O)cc1 (configuration not stated),-21%,0.89µM*,?,7.9µM*
O=C(Nc1ccc2cn[nH]c2c1)c1c(Cl)cccc1Cl,-9%,1%,?,3%
Cn1c2ccccc2c(=O)c2cc(C#Cc3cccc(N)c3)ccc21,67%,-1%,3%,-12%
O=C(O)c1cc(N2N=C(C(F)(F)F)/C(=C/C=C/c3ccco3)C2=O)ccc1Cl,28µM*,10µM*,?,-8%
O=C(Nc1ncc(S(=O)(=O)c2ccc([N+](=O)[O-])cc2)s1)c1ccc2ccccc2c1,?,-2%,1%,-7%
O=C(OCc1nnc(-c2ccc([N+](=O)[O-])cc2)o1)C1CC(=O)N(CCc2ccccc2)C1 (configuration not stated),-3%,89µM*,-16%,3%
COc1ccc2c(c1)-c1nc(-n3ncc(C(=O)N(C)CCO)c3C3CC3)ncc1CC2,35%,/,/,/
Cc1cc(C)cc(NC(=O)CC(C)n2nc(C)cc2C)c1 (configuration not stated),-5%,0%,4%,/
Cn1c(=O)c2c(nc(NN=C3CCCCC3)n2C)n(C)c1=O,-2%,13µM*,-2%,-25%
CC1CCCCC1NC(=O)NC(=O)COC(=O)c1nccnc1N (configuration not stated),-7%,/,1%,-6%
CC(=O)OC(C(=O)NCc1ccco1)c1cccnc1 (configuration not stated),-3%,?,-5%,0%
O=C(O)c1ccc(/C=C(\c2nc3ccccc3[nH]2)c2nc3ccccc3s2)cc1,-11%,?,3%,-9%
Cc1ccc(-n2c(=O)c3c(C)c(C)sc3n(CC(=O)NCc3ccccc3)c2=O)cc1C,-14%,-3%,-4%,/
COc1ccc(C2=Nn3c(nnc3-c3ccccc3Cl)SC2)cc1OC1CCOC1 (configuration not stated),33%,/,2%,/
O=S(=O)(c1ccccc1)c1cc(O)ccc1O,34%,28µM*,-18%,-1%
O=C1C2C3C=CC(CO)(O3)C2C(=O)N1c1ccccc1-c1ccccc1 (configuration not stated),/,0.32µM*,?,13µM*
SMILES,FMDV inh,Sm TGR inh,Tb PYK inh,RE007 growth inh
c1coc(-c2cnc3ccccc3n2)c1,31%,/,-2%,-22%
Cc1ccc(C(=O)CSc2nnc(-c3ccco3)n2C)cc1,20%,/,-26%,15%
Cc1c(S(=O)(=O)c2ccccn2)c(N)n(Cc2ccccc2Cl)c1C,-8%,2µM*,-3%,-26%
O=C(CSc1nc2ccccc2c2nc3ccccc3n12)NCc1ccco1,-12%,8.9µM*,6%,0%
O=C(Nc1ccc(F)cc1)[C@H](CSCc1ccccc1)N1Cc2ccccc2C1=O,42%,0%,-1%,/
Cn1cccc1Cc1nnc(SCC(=O)NCc2ccco2)n1CCc1ccccc1,15%,50µM*,-12%,-7%
COc1cccc(CNC(=O)CN(c2ccc(C)cc2)S(=O)(=O)N(C)C)c1OC,-4%,2%,-4%,/
OC[C@@H]1CN(Cc2ccc(-c3ccccc3)cc2)C[C@H](n2cnc3c(NC4CCC4)ncnc32)O1,18µM*,/,-17%,4%
CN1[C@@H]2CC[C@H]1CC(OC(=O)[C@@H](O)c1ccccc1)C2 (some centres not stated),/,/,6%,/
CC(=O)Nc1nnc(SCc2cc(=O)c3cc(C)ccc3[nH]2)s1,-22%,-3%,-8%,/
N#CC1(NC(=O)CN2C(=O)c3ccccc3C2=O)CCCCC1,-3%,0%,-1%,2%
CN(C(=O)C=Cc1ccco1)c1ccccc1,3%,/,-3%,-24%
